Test results published in the supplement of paper PMC10849652.
About 7,900 targets were measured; listed, in parts, are those with a hit and a random draw of the rest. About 0.6% of all pairs of compound and target were hits.

compound: Cc1ccc(NC(=O)c2ccc(CN3CC[C@H](N(C)C)C3)c(C(F)(F)F)c2)cc1Nc1nccc(-c2cncnc2)n1 [bafetinib]; test: log2 fold change, soluble protein after heating vs DMSO (PISA); higher = thermal stabilisation; K562 cells, 10 uM, 30 min; active = over 0.2 and 3.5 SD of the protein, either way, in both replicates (recomputed)
In short: (§1)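 K562 cells (2×10^6 cells/mL) were treated with 10 μM compound for 30 min, and aliquots were heated for 3 min over 48°C-58°C. Pooled aliquots were extracted in PBS with 0.5% NP-40 at 4°C, and the supernatant after 21,000xg for 90 min was measured by TMTpro 16plex LC-MS/MS with channel sums equalised. Reported thermal stability, relative to control samples and from duplicates, is a log2 fold change.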

Chain of UniProt Q9Y2H1 (Q9Y2H1 whole entry, looked up): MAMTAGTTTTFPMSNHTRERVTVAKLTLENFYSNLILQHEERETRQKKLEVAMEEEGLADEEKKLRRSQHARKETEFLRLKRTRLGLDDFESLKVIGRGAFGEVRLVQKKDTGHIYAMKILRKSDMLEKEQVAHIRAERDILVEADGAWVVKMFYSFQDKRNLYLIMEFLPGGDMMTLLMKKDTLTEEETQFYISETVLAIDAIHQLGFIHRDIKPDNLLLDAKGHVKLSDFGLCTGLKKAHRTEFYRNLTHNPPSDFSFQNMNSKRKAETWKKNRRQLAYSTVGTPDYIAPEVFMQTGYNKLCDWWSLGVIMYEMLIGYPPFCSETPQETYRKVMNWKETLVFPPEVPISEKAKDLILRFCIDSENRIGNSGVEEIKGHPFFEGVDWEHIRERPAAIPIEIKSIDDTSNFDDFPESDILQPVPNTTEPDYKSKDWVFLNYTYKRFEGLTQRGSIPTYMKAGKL
Chain of UniProt Q9NVC3 (Q9NVC3 whole entry, looked up): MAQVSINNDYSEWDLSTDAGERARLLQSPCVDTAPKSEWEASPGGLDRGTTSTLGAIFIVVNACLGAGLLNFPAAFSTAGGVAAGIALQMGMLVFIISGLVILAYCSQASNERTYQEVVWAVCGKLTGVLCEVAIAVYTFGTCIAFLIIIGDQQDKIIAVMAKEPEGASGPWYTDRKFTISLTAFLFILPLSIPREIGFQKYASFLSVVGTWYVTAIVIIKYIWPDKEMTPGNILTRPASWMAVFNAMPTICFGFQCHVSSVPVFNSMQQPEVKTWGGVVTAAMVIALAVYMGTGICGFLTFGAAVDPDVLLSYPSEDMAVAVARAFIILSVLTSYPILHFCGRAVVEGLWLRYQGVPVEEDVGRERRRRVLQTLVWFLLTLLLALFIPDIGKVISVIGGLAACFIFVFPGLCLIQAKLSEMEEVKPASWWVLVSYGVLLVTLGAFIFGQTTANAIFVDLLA
Chain of UniProt Q16594 (Q16594 whole entry, looked up): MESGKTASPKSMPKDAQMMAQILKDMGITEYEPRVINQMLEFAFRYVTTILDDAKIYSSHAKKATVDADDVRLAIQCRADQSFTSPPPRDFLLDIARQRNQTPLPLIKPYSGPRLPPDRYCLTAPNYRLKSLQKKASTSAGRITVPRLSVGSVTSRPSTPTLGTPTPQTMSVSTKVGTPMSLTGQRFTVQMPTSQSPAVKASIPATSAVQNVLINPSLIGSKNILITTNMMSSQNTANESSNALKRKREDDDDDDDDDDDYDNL
Chain of UniProt P04183 (P04183 whole entry, looked up): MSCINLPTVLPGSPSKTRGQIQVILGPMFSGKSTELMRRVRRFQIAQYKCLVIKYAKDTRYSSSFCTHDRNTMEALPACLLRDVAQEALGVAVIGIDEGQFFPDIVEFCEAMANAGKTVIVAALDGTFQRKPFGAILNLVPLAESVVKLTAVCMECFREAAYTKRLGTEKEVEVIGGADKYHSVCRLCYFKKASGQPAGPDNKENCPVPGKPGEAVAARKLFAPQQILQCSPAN
Chain of UniProt O00193 (O00193 whole entry, looked up): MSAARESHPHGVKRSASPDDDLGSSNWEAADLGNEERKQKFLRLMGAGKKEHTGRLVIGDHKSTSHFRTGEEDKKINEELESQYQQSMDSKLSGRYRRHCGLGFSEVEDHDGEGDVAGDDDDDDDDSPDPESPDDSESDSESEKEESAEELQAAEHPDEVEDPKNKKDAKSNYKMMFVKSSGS
Chain of UniProt Q6ZRS2 (Q6ZRS2 whole entry, looked up): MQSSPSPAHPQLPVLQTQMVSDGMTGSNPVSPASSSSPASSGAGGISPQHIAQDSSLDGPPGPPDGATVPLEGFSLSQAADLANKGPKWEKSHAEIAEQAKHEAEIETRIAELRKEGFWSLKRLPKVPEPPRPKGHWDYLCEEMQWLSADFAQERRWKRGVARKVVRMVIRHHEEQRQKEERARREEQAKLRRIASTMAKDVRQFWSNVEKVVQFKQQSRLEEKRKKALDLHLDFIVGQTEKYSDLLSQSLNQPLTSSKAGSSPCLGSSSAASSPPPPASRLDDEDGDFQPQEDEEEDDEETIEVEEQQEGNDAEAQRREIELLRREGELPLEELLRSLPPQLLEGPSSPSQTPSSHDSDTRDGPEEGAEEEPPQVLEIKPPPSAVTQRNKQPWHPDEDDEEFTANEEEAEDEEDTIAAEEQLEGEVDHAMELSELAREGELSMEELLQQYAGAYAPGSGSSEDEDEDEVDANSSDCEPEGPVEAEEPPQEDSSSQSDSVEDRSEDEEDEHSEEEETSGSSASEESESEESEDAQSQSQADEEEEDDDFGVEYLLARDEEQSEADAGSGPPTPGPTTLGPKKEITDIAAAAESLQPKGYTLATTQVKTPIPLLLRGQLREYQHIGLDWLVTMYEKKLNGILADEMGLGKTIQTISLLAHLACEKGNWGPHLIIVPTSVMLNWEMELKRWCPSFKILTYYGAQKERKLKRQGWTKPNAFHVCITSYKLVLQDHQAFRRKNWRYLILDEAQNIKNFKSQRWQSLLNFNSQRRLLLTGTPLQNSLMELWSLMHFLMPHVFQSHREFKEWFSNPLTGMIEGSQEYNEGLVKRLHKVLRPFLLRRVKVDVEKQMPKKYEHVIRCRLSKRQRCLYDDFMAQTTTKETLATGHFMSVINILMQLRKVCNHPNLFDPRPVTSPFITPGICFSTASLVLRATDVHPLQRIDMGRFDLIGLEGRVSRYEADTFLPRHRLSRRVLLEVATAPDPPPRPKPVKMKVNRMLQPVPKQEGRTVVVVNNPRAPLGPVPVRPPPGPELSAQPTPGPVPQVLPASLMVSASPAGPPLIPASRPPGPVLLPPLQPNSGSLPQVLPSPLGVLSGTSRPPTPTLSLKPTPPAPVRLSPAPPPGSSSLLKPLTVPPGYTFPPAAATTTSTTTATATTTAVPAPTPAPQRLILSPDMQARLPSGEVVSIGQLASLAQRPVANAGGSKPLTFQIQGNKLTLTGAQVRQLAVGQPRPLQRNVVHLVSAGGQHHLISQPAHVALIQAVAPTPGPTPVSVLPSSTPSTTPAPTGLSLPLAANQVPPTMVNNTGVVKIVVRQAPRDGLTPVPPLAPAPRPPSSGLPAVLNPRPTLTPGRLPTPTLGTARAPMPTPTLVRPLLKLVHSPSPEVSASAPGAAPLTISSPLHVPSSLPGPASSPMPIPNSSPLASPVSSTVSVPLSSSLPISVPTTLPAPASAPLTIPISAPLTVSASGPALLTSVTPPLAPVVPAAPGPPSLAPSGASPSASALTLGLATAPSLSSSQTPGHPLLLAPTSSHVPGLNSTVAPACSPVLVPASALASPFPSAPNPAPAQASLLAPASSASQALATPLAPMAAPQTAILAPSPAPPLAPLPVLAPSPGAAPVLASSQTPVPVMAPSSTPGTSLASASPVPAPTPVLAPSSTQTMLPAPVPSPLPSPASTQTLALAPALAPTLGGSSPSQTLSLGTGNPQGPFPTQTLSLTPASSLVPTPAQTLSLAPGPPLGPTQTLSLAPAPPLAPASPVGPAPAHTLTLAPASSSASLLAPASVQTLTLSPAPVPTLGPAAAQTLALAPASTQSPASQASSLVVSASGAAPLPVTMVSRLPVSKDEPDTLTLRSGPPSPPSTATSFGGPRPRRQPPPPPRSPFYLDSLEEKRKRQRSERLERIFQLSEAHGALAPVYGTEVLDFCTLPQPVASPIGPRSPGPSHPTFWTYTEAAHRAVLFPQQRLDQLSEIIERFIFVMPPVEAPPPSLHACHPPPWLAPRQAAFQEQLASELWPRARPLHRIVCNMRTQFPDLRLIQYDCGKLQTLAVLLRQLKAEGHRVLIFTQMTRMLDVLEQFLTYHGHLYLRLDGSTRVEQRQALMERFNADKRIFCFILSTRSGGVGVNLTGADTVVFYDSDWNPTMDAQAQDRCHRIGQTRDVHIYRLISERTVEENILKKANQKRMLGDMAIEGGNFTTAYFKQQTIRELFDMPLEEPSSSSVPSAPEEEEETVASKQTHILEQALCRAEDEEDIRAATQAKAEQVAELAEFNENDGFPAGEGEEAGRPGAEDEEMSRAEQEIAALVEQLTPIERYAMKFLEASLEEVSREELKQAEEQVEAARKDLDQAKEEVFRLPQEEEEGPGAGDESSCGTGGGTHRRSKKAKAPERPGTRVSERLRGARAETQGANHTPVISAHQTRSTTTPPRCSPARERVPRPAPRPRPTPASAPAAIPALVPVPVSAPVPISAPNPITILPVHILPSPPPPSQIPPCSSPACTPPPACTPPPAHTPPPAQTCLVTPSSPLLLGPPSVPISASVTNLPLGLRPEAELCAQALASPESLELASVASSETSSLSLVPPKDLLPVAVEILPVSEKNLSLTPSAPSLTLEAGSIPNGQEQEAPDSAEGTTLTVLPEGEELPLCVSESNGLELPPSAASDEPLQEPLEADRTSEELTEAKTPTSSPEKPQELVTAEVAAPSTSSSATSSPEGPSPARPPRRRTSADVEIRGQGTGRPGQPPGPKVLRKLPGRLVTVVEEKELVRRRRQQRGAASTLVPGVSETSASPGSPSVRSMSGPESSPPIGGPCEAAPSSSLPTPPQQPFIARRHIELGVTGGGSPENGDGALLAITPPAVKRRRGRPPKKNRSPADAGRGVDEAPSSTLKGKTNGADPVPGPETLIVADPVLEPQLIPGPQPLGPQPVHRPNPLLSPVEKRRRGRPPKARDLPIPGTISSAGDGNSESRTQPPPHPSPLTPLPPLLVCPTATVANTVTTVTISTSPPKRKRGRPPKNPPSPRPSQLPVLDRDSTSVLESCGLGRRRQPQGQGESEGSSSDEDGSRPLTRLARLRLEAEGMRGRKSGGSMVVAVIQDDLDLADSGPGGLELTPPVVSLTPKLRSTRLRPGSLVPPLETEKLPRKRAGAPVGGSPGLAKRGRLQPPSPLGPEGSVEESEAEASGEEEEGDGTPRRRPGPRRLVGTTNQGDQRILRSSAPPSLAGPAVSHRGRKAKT
Chain of UniProt Q5JUR7 (Q5JUR7 whole entry, looked up): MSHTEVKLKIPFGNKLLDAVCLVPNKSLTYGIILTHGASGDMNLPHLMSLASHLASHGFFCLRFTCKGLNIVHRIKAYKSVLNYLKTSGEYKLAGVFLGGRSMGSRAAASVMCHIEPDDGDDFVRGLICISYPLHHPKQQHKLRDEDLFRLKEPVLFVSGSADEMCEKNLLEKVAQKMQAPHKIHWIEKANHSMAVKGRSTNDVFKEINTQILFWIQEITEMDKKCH

log2 fold change, inactive:
SMAP (UniProt O00193) 0.043
TGFBR1 isoform 2 (UniProt P36897) -0.009
SLC7A6OS (UniProt Q96CW6) -0.062
TK1 (UniProt P04183) -0.04
TACC2 (UniProt O95359) -0.044
TEX30 (UniProt Q5JUR7) -0.01
TATDN2 (UniProt Q93075) 0.088
STK11IP (UniProt Q8N1F8) -0.06
SRXN1 (UniProt Q9BYN0) -0.011
SSRP1 (UniProt Q08945) 0.007
STK38L (UniProt Q9Y2H1) -0.02
TAF9 (UniProt Q16594) -0.076
SP1 (UniProt P08047) -0.041
SRPRB (UniProt Q9Y5M8) 0.107
SLC38A7 (UniProt Q9NVC3) -0.142
SP100 isoform 4 (UniProt P23497) -0.047
TK1 (UniProt K7ERV3) -0.03
SMARCA4 (UniProt P51532) 0.149
SLC44A2 isoform 2 (UniProt Q8IWA5) 0.058
TBC1D20 isoform 3 (UniProt Q96BZ9) -0.03
SRSF6 (UniProt Q13247) 0.578
SPIRE1 (UniProt Q08AE8) -0.06
SRC isoform 2 (UniProt P12931) -0.054
SMG1 (UniProt Q96Q15) 0.059
SRCAP (UniProt Q6ZRS2) -0.057
SNRPB2 (UniProt P08579) -0.034
STARD3 (UniProt Q14849) -0.097
SNX15 (UniProt Q9NRS6) 0.036
TIAL1 isoform 2 (UniProt Q01085) -0.072
TENT5C (UniProt Q5VWP2) -0.055
SLC39A11 (UniProt Q8N1S5) -0.13
TFB2M (UniProt Q9H5Q4) -0.046
SSBP4 (UniProt Q9BWG4) -0.045
SYNE1 (UniProt Q8NF91) -0.051
SRFBP1 (UniProt Q8NEF9) 0.075
STRN (UniProt O43815) -0.016
SYNE2 isoform 2 (UniProt Q8WXH0) -0.008
SNX12 isoform 1 (UniProt Q9UMY4) -0.067

compound: Cc1cccc(CC(=O)N2CCc3c2ccc(-c2cn(C)c4ncnc(N)c24)c3F)n1; test: as above
In short: as §1

log2 fold change, inactive:
SMAP (UniProt O00193) -0.022
TGFBR1 isoform 2 (UniProt P36897) -0.052
SLC7A6OS (UniProt Q96CW6) 0.15
TK1 (UniProt P04183) -0.028
TACC2 (UniProt O95359) 0.011
TEX30 (UniProt Q5JUR7) -0.053
TATDN2 (UniProt Q93075) -0.151
STK11IP (UniProt Q8N1F8) 0.111
SRXN1 (UniProt Q9BYN0) -0.157
SSRP1 (UniProt Q08945) 0.015
STK38L (UniProt Q9Y2H1) -0.065
TAF9 (UniProt Q16594) -0.026
SP1 (UniProt P08047) -0.006
SRPRB (UniProt Q9Y5M8) 0.14
SLC38A7 (UniProt Q9NVC3) 0.016
SP100 isoform 4 (UniProt P23497) -0.056
TK1 (UniProt K7ERV3) 0.022
SMARCA4 (UniProt P51532) -0.118
SLC44A2 isoform 2 (UniProt Q8IWA5) -0.053
TBC1D20 isoform 3 (UniProt Q96BZ9) -0.083
SRSF6 (UniProt Q13247) 0.192
SPIRE1 (UniProt Q08AE8) -0.194
SRC isoform 2 (UniProt P12931) -0.037
SMG1 (UniProt Q96Q15) -0.012
SRCAP (UniProt Q6ZRS2) -0.001
SNRPB2 (UniProt P08579) -0.081
STARD3 (UniProt Q14849) 0.064
SNX15 (UniProt Q9NRS6) 0.154
TIAL1 isoform 2 (UniProt Q01085) -0.028
TENT5C (UniProt Q5VWP2) 0.009
SLC39A11 (UniProt Q8N1S5) -0.043
TFB2M (UniProt Q9H5Q4) 0.008
SSBP4 (UniProt Q9BWG4) -0.069
SYNE1 (UniProt Q8NF91) 0.008
SRFBP1 (UniProt Q8NEF9) -0.014
STRN (UniProt O43815) 0.063
SYNE2 isoform 2 (UniProt Q8WXH0) 0.031
SNX12 isoform 1 (UniProt Q9UMY4) 0.042
